# About 570 (0.26%) of roughly 220,000 compounds were called active. Shown is part of a subset that was picked to be rich in actives. Values without a mark were called inactive. Rule as the data show it: active = inhibition above about 29%; inactive = the rest.
# Target: Sphingosine 1-phosphate receptor 4 (Homo sapiens) (UniProt O95977)
# Assay: S1P4 receptor antagonists, primary screen, cell-based (AID 1510);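 also: 0% = wells stimulated with agonist and 100% = vehicle wells without agonist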
# Conditions: S1P4-expressing cells, antagonist mode, reporter read-out; at 4.98 µM; hits give high values
# Chain of Sphingosine 1-phosphate receptor 4 (Homo sapiens) (O95977 whole entry, looked up): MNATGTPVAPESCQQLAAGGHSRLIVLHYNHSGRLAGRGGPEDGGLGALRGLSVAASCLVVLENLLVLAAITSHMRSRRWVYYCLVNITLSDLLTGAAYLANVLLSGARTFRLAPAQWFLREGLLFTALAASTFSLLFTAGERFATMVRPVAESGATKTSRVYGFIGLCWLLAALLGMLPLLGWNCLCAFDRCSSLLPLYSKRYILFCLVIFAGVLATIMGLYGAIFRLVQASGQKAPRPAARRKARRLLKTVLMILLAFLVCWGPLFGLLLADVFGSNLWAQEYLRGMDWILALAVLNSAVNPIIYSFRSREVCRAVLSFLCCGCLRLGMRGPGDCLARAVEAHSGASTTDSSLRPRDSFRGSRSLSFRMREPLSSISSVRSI
row,SMILES,inhibition
1,O=C(NCCOCc1ccc(Cl)cc1)c1ncn[nH]1,-4.23%
2,CN(C)c1ccc(C(=S)N2CCN(C(=S)Nc3ccc(Cl)cc3)CC2)cc1,-3.9%
3,Cc1ccc(CCC(=O)Nc2ncc(Cc3cc(Cl)ccc3Cl)s2)o1,-6.95%
4,Nc1c(C(=O)O)cnn1-c1ccccc1,-7.33%
5,CCOC(=O)/C=C/C(=O)OCC(=O)NC(c1ccccc1)c1ccccc1,36.3% (active)
6,O=C(CC1NCCNC1=O)Nc1cc(Cl)cc(Cl)c1 (centres undefined),-3.46%
7,FC(F)(F)c1cccc(-c2nc(COc3ccc(Cl)cc3Cl)no2)c1,-7.31%
8,COCc1cc(=O)oc2cc(NS(=O)(=O)c3ccc(C)cc3)ccc12,13.1%
9,COc1ccc(CS(=O)/C(Cl)=C(/Cl)C(=O)Nc2ccc(OC)nc2)cc1 (centres undefined),95.9% (active)
10,CC(C)c1ccc(N2CCN(C(=O)c3ccccc3NC(=O)/C=C(\C(=O)O)c3ccccc3)CC2)cc1,96% (active)
11,COc1ccc(Nc2nc(-c3ccccc3)cs2)cc1,-20.3%
12,CCCCCCCC(=O)NC(Nc1ccccc1OC)C(Cl)(Cl)Cl (centres undefined),8.46%
13,CC(C)(C)c1ccc(/C=C2\Oc3c(ccc(O)c3CN3CCN(CCO)CC3)C2=O)cc1,12.8%
14,Cc1cc(C)n(-c2nnc(N3CCN(c4ccccc4)CC3)nn2)n1,9.76%
15,COc1ccc2ccccc2c1CNc1nnnn1C,6.29%
16,O=C(Nc1ccccc1)c1nnsc1S(=O)(=O)c1ccc(Cl)cc1,93.8% (active)
17,O=S(=O)(NCCc1ccc(F)cc1)c1cccc2cccnc12,-18.1%
18,CN1CCN(S(=O)(=O)c2cccc(C(=O)O)c2)CC1,-2.81%
19,CC(C)Sc1nnc([C@H](Cc2ccccc2)NC(=O)OC(C)(C)C)o1,-0.59%
20,COc1ccc(C)c(Cn2c(-c3nonc3N)nc3ccccc32)c1,-20.7%
21,O=C(NNC(=S)NC(=O)c1cn(-c2ccccc2)nc1-c1ccccc1)c1ccncc1,13.1%
22,O=C(/C=C/c1ccc(Cl)c([N+](=O)[O-])c1)c1ccc(O)cc1,46.2% (active)
23,CN(C)c1ccc(/C=C/C(=O)c2ccc(O)cc2)cc1[N+](=O)[O-],6.74%
24,Cc1cc(-c2cccs2)nc(-n2cccc2)n1,-8.93%

row,SMILES,inhibition
1,CCOC(=O)c1sc(NC(=O)CSc2nc(O)c(Cc3ccccc3)c(=O)[nH]2)nc1C,-8.89%
2,COc1ccc2c(c1OC)C(=O)OC2Nc1nc(-c2ccccc2)cs1 (centres undefined),22.8%
3,O=C(CC(O)(C(F)(F)F)C(F)(F)F)Nc1ccc(Cl)c(Cl)c1,33.2% (active)
4,Cc1nc2cc3c(cc2s1)OCO3,-20.6%
5,O=C(/C=C/Sc1ncn[nH]1)c1ccc(Cl)cc1,47.2% (active)
6,CCc1nnc(NC(=O)CCN(c2ccc(C)cc2)S(=O)(=O)c2ccccc2)s1,-0.25%
7,C=C(C)CNC(=S)Nc1ccc(S(=O)(=O)Nc2cnc3ccccc3n2)cc1,2.29%
8,O=C1C=C(c2ccc(Cl)cc2)C(=O)N1Nc1ccccc1,34.7% (active)
9,N#Cc1c(-c2cccs2)nc(SCC(=O)c2ccc(Br)cc2)[nH]c1=O,15.8%
10,Cc1cc(C)cc(Oc2nc3c(C)cccn3c(=O)c2/C=C(\C#N)C(=O)NC2CCS(=O)(=O)C2)c1 (centres undefined),-10.8%
11,O=C(COC(=O)c1cc([N+](=O)[O-])ccc1NCc1ccccc1)NC1CCCCC1,-5.39%
12,CC(=O)Nc1ccc(S(=O)(=O)Nc2nccc(/C=C/c3ccccc3F)n2)cc1,-21.4%
13,COc1ccc(NC(=S)Nc2ccccc2Cl)cn1,-10.6%
14,CC(=O)c1cccc(NC(=O)[C@@H](NC(N)=O)C(C)C)c1,-13.9%
15,Cc1cc(Nc2cccc(C)c2C)n2ncnc2n1,-10.4%
16,COc1ccccc1CNC(=O)Cn1c(=O)oc2cc(Cl)ccc21,0.8%
17,O=C(/C=C/c1ccc(Cl)c([N+](=O)[O-])c1)c1cccnc1,2.24%
18,CCc1c(C)nc2cc(C)[nH]n2c1=O,5.94%
19,CC(=O)c1c(-c2ccccc2)c2ccccc2[nH]c1=O,-27.5%
20,CCC(C)(C)NC(=O)C(c1ccc(O)cc1)N(C(=O)Cn1nnc2ccccc21)c1ccc(NC(C)=O)cc1 (centres undefined),-9.34%
21,CC1(C)CCCC2=C1CC1C(=O)N(c3ccccc3)C(=O)C1C2 (centres undefined),-11.5%
22,CCCCCC1CCC(c2nnc(SCC(C)=O)o2)CC1 (centres undefined),-13.8%
23,CCOc1ccc(NS(=O)(=O)c2ccc(C)c(C(N)=O)c2)cc1,-13.9%
24,Oc1ccc(-c2nncn2-c2ccccc2)cc1,-11.3%

row,SMILES,inhibition
1,CC(NCc1ccccc1OC1CCCC1)c1ccccc1 (centres undefined),27.7%
2,C=CS(=O)c1sc(Cl)c(N2CCOCC2)c1[N+](=O)[O-] (centres undefined),46.3% (active)
3,Cc1nc([N+](=O)[O-])cn1CC(=O)Nc1ccc2c(c1)OCO2,-4.57%
4,COc1ccc(-c2csc(NC3OC(=O)c4ccccc43)n2)cc1 (centres undefined),30.9% (active)
5,Cc1cc(C(=O)Nc2c(C)n(C)n(-c3ccccc3)c2=O)cs1,-8.59%
6,COc1ccc(/C=N/NC(=O)Nc2ccc3nsnc3c2)c(OC)c1,9.36%
7,COc1cc2c(cc1O)[C@H](Cc1ccc(Oc3cc(C[C@@H]4NCCc5cc(OC)c(O)cc54)ccc3O)cc1)NCC2,-13.1%
8,O=C(O)C1CC=CCC1C(=O)Nc1ccccc1C(=O)N1CCN(c2ccccc2)CC1 (centres undefined),-6.52%
9,O=S1(=O)CCC(NC(=S)SCc2ccccc2Br)C1 (centres undefined),-3.75%
10,O=C(O)CSc1nccn1-c1cccc(Cl)c1,-14.5%
11,COc1ccc(CCCc2nnc(SCc3nc4ccccc4c(=O)[nH]3)n2C)cc1,3.12%
12,COc1ccc(N2CCC(CNC(=S)Nc3c(C)cccc3C)C2)cc1 (centres undefined),4.09%
13,CC1CCCC(NC(=O)c2cccc(N3CCCC3=O)c2)C1C (centres undefined),-7.04%
14,CCOC(=O)Cc1ncccc1C(=O)Nc1ccc(OC(F)(F)F)cc1,-25.3%
15,O=C(Nc1ccc(Cl)cc1)c1ccsn1,4.84%
16,Cc1ccc(NC(=O)CC2C(=O)N(Cc3ccccc3)C(=S)N2NC(=O)c2cccc(F)c2)c(C)c1 (centres undefined),6.19%
17,CCN(CCNC(=O)C1=C(C)C(=O)OC12CCC(C)CC2)c1ccccc1 (centres undefined),7.01%
18,COc1cccc(NC(=O)c2nn(-c3ccc(OC)cc3OC)c(=O)c3ccccc23)c1,-8.83%
19,O=C(CSc1ncn[nH]1)Nc1nc(-c2cccc([N+](=O)[O-])c2)cs1,0.29%
20,O=C(CC(=O)Nc1ccc(Cl)c(Cl)c1)N/N=C/c1ccc(O)cc1,-17.9%
21,Cc1cc(C)cc(OCC(=O)O/N=C(\N)Cc2ccc([N+](=O)[O-])cc2)c1,-5.5%
22,CC1CC(C)CN(S(=O)(=O)c2cccc(C(=O)N3C(=O)c4cccc(N)c4C3=O)c2)C1 (centres undefined),37.9% (active)
23,Cc1nc2nc(SCC(=O)c3ccccc3)[nH]c2cc1Br,6.48%
24,O=C(Nc1ccc(F)cc1F)N1CCCN(CCOc2ccccc2)CC1,6.19%

row,SMILES,inhibition
1,O=C(Cc1cccs1)N(CC1CCCO1)C1(C(=O)NC2CCCCC2)CCCCC1 (centres undefined),-13.5%
2,Cc1ccc(OCCOCCOc2ccc(Br)cc2/C=N\NC(=O)c2ccncc2)cc1,-17.4%
3,COc1ccc(C(=O)NCc2nnc(SCCOc3ccccc3)n2C)cc1,-1.19%
4,CCn1nnnc1SCC(=O)c1ccc(C)cc1C,-2.87%
5,Cc1nn(-c2ccccc2)c(C)c1NC(=O)CCl,-19.8%
6,COc1ccc(Nc2cc(Cl)ccc2C(=O)O)cn1,0.55%
7,CC(C)N(C)C(=O)CCc1nnc(CCc2c[nH]c3ccccc23)o1,-1.14%
8,CC(C)(C)C(=O)NCCCNc1ccc([N+](=O)[O-])cc1,4.36%
9,Cc1ccc(C(=O)Nc2sc(Cc3ccc4c(c3)OCO4)c(C)c2C(N)=O)cc1,-11.1%
10,O=C(Nc1nnc(CCN2CCCCC2)s1)c1cccc(Cl)c1,6.03%
11,O=C(O)c1ccn(COc2ccc(Br)cc2)n1,3.75%
12,Cc1cc2oc(C(=O)Nc3c(C)n(C)n(-c4ccccc4)c3=O)c(C)c2cc1Cl,29.2% (active)
13,Cc1ccc(NC(=O)OCc2cncs2)cc1,6.88%
14,Cc1ccc2cc(/C=N/Nc3ccc(C(=O)O)cc3)c(Cl)nc2c1,4.36%
15,O=C(/C=C/c1ccc(Cl)cc1Cl)NCc1ccco1,3.88%
16,CC(=O)N1N=C(c2ccncc2)OC1(Cc1ccccc1)Cc1ccccc1,23.2%
17,CN(C)C(=O)CSc1n[nH]c(-c2ccco2)n1,-22.7%
18,CC(C)c1cc(NCc2ccccn2)n2c(nc3ccccc32)c1C#N,12.6%
19,C/C(=N\Nc1ccc([N+](=O)[O-])cc1)c1ccc(-n2nncc2C(C)(C)C)cc1,-11.5%
20,CC1CC2=C(CC1/C=N/NC(N)=S)C(C)(C)CCC2 (centres undefined),29.9% (active)
21,O=C(NCc1ccc2c(c1)OCO2)c1ccc2c(c1)C(=O)N(CC1CCCO1)C2=O (centres undefined),4.48%
22,C/C(=N\NC(=O)c1nc(C)cc(C)n1)c1ccccc1,4.33%

# Reference: PubChem BioAssay AID1510 (The Scripps Research Institute Molecular Screening Center, 2009)
